This note sets out measurements from PubChem BioAssay (Tox21).

Experiment [1] in a line: qHTS assay for small molecules that induce genotoxicity in human embryonic kidney cells expressing luciferase-tagged ATAD5 (AID 651632). Further: nearly all actives have a fitted effect of over 15% in size. Further: potency means the concentration at half of the fitted maximal effect. In a few lines: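 HEK293T cells carrying luciferase-tagged ATAD5 were given compound or DMSO vehicle and incubated 16 hr at 37C, 5% CO2. Luciferase activity was read after 30 min at room temperature with Amplite; a rise signals genotoxic stress.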

Experiment [2] in a line: qHTS assay for small molecule agonists of the p53 signaling pathway - cell viability (AID 651633; calls by dose curve; further: nearly all actives have a fitted effect of over 30% in size; further: potency means the concentration at half of the fitted maximal effect). In a few lines:
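Viability counter-read: CellTiter-Glo luminescence (30 min, room temperature) in the same p53RE-bla plates. These plates had been exposed to compounds for 16 h at 37 C.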
(In general: Quantitative high-throughput screening tests each substance at several concentrations.)

Experiment [3] in a line: qHTS assay for small molecules that induce genotoxicity in human embryonic kidney cells expressing luciferase-tagged ATAD5 - cell viability (AID 651634; calls by dose curve; further: nearly all actives have a fitted effect of over 25% in size). Put shortly: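 HEK293T cells carrying luciferase-tagged ATAD5, 2,000 cells/well, exposed to compound for 15.5 hr at 37C. Viability read as live-cell protease activity by CellTiter-Fluor fluorescence after 30 min at 37C.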

Experiment [4] is described as follows: qHTS assay for small molecule disruptors of the mitochondrial membrane potential - cell viability (AID 720634; calls by dose curve; further: nearly all actives have a fitted effect of over 20% in size; further: potency means the concentration at half of the fitted maximal effect). In a few lines:
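HepG2 cells, 2,000 per well, attached overnight, then treated 1 hr at 37 C, 5% CO2. Viability read as ATP by CellTiter-Glo luminescence after 30 min at room temperature. Read in the same wells as the m-MPI membrane-potential dye assay.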

Experiment [5] in a line: qHTS assay for small molecule disruptors of the mitochondrial membrane potential (AID 720635). Further: potency means the concentration at half of the fitted maximal effect. In a few lines:
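Mitochondrial membrane potential tracked with Mito-MPS dye, red aggregates (ex 540/em 590 nm) against green monomers (ex 490/em 535 nm). Compound treatment 1 hr at 37C, dye 30 min in HepG2.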

A short description of experiment [6]: qHTS assay to test for compound auto fluorescence at 590 nm (red) in HepG2 cells (AID 720674). In a few lines:
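1 hr compound incubation on HepG2 cells, 37 C, 5% CO2; plate read ex 540 nm / em 590 nm; intensities reported as Rose Bengal sodium equivalents.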

The nature of experiment [7]: qHTS assay to test for compound auto fluorescence at 535 nm (green) in HepG2 cells (AID 720675).
A short description of experiment [8]: qHTS assay to test for compound auto fluorescence at 460 nm (blue) in HEK293 cells (AID 720678). Put shortly:
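After cell attachment (4-5 hr, 37C), compounds were pinned onto HEK293 monolayers in 10% dialyzed FBS medium. The blue channel (405/460 nm) was read following overnight culture. Equivalency was calculated against triamterene.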

Experiment [9] in a line: qHTS assay to test for compound auto fluorescence at 590 nm (red) in HEK293 cells (AID 720679). In a few lines:
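Plates of HEK293 cells (10% dialyzed FBS) are treated with 23 nL compound or DMSO vehicle after a 4-5 hr attachment period, incubated overnight at 37C, and read for red fluorescence at 540/590nm.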

Experiment [10] can be described thus: qHTS assay to test for compound auto fluorescence at 535 nm (green) in HEK293 cells (AID 720680).
Experiment [11] can be described thus: qHTS assay to test for compound auto fluorescence at 460 nm (blue) in HEK293 cell free culture (AID 720681). Put shortly:
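Blue fluorescence (Ex 405/Em 460 nm, triamterene-equivalent) was read immediately after pin transfer of compound or DMSO into medium (DMEM, 10% FBS) without cells.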

Experiment [12] in a line: qHTS assay to test for compound auto fluorescence at 535 nm (green) in HEK293 cell free culture (AID 720682). Put shortly:
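Fluorescein serves as the green reference fluorophore; each compound's intrinsic emission at 535 nm (excitation 485 nm) is reported as an equivalent amount of that dye, measured in serum-containing DMEM without cells.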

The nature of experiment [13]: qHTS assay to test for compound auto fluorescence at 590 nm (red) in HEK293 cell free culture (AID 720683). Put shortly:
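Red-channel autofluorescence of compounds in culture medium (DMEM, 10% FBS), no cells, measured at 540/590 nm. Rose Bengal sodium is the reference fluorophore for equivalence.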

Experiment [14] can be described thus: qHTS assay to test for compound auto fluorescence at 590 nm (red) in HepG2 cell free culture (AID 720684). In a few lines: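 Steps: dispense MEM/10% FBS medium, no cells; pin compound or DMSO vehicle; read red channel, Ex/Em 540/590 nm. Output given as Rose Bengal sodium equivalents.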
A short description of experiment [15]: qHTS assay to test for compound auto fluorescence at 460 nm (blue) in HepG2 cell free culture (AID 720685). In a few lines: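 Compound (23 nL) or DMSO pinned into cell-free MEM with 10% FBS; blue fluorescence read at 405/460 nm excitation/emission, expressed as auto-fluorescence equivalency to triamterene.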
The nature of experiment [16]: qHTS assay to test for compound auto fluorescence at 535 nm (green) in HepG2 cell free culture (AID 720686).
Experiment [17] in a line: qHTS assay to test for compound auto fluorescence at 460 nm (blue) in HepG2 cells (AID 720687). Put shortly: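 Blue-channel autofluorescence (Ex/Em 405/460 nm, triamterene-equivalent) was measured after 1 hr compound exposure at 37 C, 5% CO2. Cells were HepG2, plated overnight at 37 C in MEM plus 10% FBS.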
The target in experiment [18] is Glucocorticoid receptor (Homo sapiens) (UniProt P04150). Description: qHTS assay to identify small molecule agonists of the glucocorticoid receptor (GR) signaling pathway (AID 720691; active means well fitted activation curve with a large enough effect in the signal ratio in the repeat runs, not every such curve was filed as active; the % refers to the signal ratio). In a few lines: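 GR-bla HeLa cells carrying a GRE-driven beta-lactamase reporter, exposed to compounds for 18 h at 37 C. Reporter activation read as fluorescence after 2 h with LiveBLAzer B/G FRET substrate at room temperature.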

Experiment [19] is described as follows: qHTS assay for small molecule agonists of the p53 signaling pathway (AID 651631; calls by dose curve; further: nearly all actives have a fitted effect of over 15% in size; further: potency means the concentration at half of the fitted maximal effect). In a few lines: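 Read-out is beta-lactamase FRET fluorescence measured 2 h after substrate addition at room temperature, in HCT-116 cells with a p53 response element-driven reporter exposed to compounds for 16 h at 37 °C.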

“And” between values parts separate entries of the source, which are not always exact repeats. Equal entries are not always repeated. A number with no mark means an inactive call. Results filed as inconclusive are left out. The source made the active and inactive calls. Unless noted, the call rests on the fitted dose curve; in most records, active means well fitted curve in the direction sought with a large enough effect in the repeat runs; inconclusive means weak or mixed curves; inactive means no such curve, though single readings can be large; an effect the other way counts as inactive or inconclusive.

Chain of Glucocorticoid receptor (Homo sapiens) (P04150 whole entry, looked up): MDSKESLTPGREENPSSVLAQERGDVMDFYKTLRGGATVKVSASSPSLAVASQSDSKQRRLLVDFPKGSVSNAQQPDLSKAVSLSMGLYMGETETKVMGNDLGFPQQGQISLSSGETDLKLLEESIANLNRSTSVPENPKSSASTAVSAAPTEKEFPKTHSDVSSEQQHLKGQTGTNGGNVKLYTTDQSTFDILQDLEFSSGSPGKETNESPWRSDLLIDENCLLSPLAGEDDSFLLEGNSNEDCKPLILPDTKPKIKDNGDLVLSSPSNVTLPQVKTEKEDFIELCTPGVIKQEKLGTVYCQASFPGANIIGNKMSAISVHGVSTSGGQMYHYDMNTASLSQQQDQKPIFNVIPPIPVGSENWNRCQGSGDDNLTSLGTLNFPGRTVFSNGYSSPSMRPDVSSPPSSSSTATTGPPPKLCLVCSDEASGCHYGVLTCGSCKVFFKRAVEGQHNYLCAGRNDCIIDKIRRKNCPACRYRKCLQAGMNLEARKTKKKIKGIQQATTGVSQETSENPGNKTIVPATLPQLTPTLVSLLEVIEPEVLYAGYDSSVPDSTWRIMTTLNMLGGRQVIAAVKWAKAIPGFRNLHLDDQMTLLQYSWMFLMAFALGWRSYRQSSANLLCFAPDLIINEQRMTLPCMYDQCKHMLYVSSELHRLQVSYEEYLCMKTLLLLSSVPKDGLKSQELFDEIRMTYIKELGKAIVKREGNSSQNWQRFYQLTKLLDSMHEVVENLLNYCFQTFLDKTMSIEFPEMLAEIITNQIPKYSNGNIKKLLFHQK

`Cc1cc(C(F)(C(F)(F)F)C(F)(F)F)ccc1NC(=O)c1cccc(I)c1C(=O)NC(C)(C)CS(C)(=O)=O`: the Potency entry in [1], in [2], in experiment [3], in [4], in experiment [8] and in experiment [11] was “inactive” in each case. Also, the Potency result in [15], in [17] and in [18] was “inactive” each time. In addition, the Potency in [5] is 17.3 µM (active). Also, the call in [6], in experiment [7], in [9], in [10], in experiment [12] and in experiment [13] was inactive. The compound was classed as inactive in experiment [14] and in experiment [16].

Regarding `[Cl][Sb]([Cl])[Cl]`, the Potency in experiment [19] is 34.4 µM (active). The Potency result in experiment [2], in experiment [4], in experiment [8], in experiment [11], in [15] and in [17] was “inactive” in each case. Besides, the compound was classed as inactive in experiment [6], in experiment [7], in experiment [10], in experiment [12], in [13] and in experiment [14]. For the same compound, the compound was called inactive in experiment [16].

For the compound `O=[N+]([O-])c1ccc2ccc3cccc4ccc1c2c34`, the Potency in experiment [1] was 48.5 µM (active); in experiment [5], 1.22 µM (active). The Potency result in experiment [2], in experiment [3], in experiment [4], in experiment [8], in experiment [11] and in [15] was “inactive” each time. The Potency entry in experiment [17] was “inactive”. Moreover, the compound was classed as inactive in experiment [6], in experiment [7], in experiment [9], in [10], in experiment [12] and in [13]. Besides, the result in experiment [14] and in experiment [16] was inactive.

In the case of `Cc1ccc(OP(=O)(Oc2ccccc2)Oc2ccccc2)cc1`, the Potency result in experiment [19], in experiment [1], in experiment [2], in [3], in experiment [8] and in experiment [11] was “inactive” throughout. Also, the Potency result in experiment [15] and in [17] was “inactive” in each case. The Potency in [5] was 0.983 µM (active). The compound was called inactive in experiment [6], in experiment [7], in experiment [9], in experiment [10], in [12] and in experiment [13]. Further, in experiment [16], the compound was classed as inactive.

Consider `ClC1=C(Cl)C2(Cl)C3C(Cl)C=CC3C1(Cl)C2(Cl)Cl` (stereo unspecified), for which the Potency result in experiment [1], in experiment [3], in [4], in experiment [8], in [11] and in experiment [15] was “inactive” throughout. Moreover, the Potency entry in [17] was “inactive”. The Potency in experiment [2] was 68.9 µM (active) and 54.5 µM (active); in experiment [5] it was 27.4 µM (active) and 54.5 µM (active). Moreover, the outcome in experiment [6], in experiment [7], in experiment [9], in experiment [10], in experiment [12] and in [13] was inactive. Further, the compound was called inactive in experiment [14] and in experiment [16].

For the compound `CCN(CC)c1c([N+](=O)[O-])cc(C(F)(F)F)c(N)c1[N+](=O)[O-]`, the Potency entry in experiment [19], in experiment [1], in [2], in [3], in [8] and in experiment [11] was “inactive” each time. Moreover, the Potency result in experiment [15] and in experiment [17] was “inactive” in each case. In addition, in [5], the Potency was 24.3 µM (active). Also, the outcome in [6], in experiment [7], in experiment [9], in [10], in [12] and in experiment [13] was inactive. Also, the compound was called inactive in experiment [14] and in experiment [16].

For `S=C=Nc1cccc2ccccc12`, the Potency entry in [1], in experiment [3], in experiment [8], in [11], in experiment [15] and in experiment [17] was “inactive” throughout. Further, the Potency in experiment [2] was 48.1 µM (active); in [4], 48.1 µM (active); in [5], 17.1 µM (active). The result in experiment [6], in experiment [7], in [9], in experiment [10], in [12] and in experiment [13] was inactive. Further, the call in experiment [14] and in experiment [16] was inactive.
